Laboratory results from PubChem BioAssay (NCI).
Compounds without any hit were thinned out: in the full panel of roughly 83,000, 20% have a hit.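 Testing used 96-well plates and a 48-hour single-concentration exposure. Example: -40 means 40% of the starting cells died.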 A number with no mark means an inactive call. Active and inactive are the calls of the source. The calls were made as follows: active = growth percent below 10; inactive = the rest.

Each molecule was assayed on MDA-MB-435 melanoma (assay: NCI-60 one-dose screen, 48 h (100 = growth as untreated, 0 = no growth, -100 = all killed)). Settings: 10 µM unless noted.

Row | SMILES | growth
1 | COc1cccc(-c2nc3sccn3c2-c2ccnc(NCCCNS(=O)(=O)c3c(Cl)cccc3Cl)c2)c1 | 64.5%
2 | CC1=NN(c2nc(-c3ccc(Cl)cc3)c(C#N)c(N3CCOCC3)n2)C(=O)C1 | 87.8%
3 | Cc1nc2c3c(-c4ccccc4)c(-c4ccccc4)oc3ncn2n1 | 100%
4 | C=CC(=O)Nc1cccc(-c2nc(SC)nc(NCc3ccccc3)c2C#N)c1 | 62%
5 | N#Cc1c(N)n(CCNC(=O)c2ccccc2)c2nc3ccccc3nc12 | 95.9%
6 | C=C(C)[C@@H]1CC[C@]2(C(=O)OC)CC[C@]3(C)[C@H](CC[C@@H]4[C@@]5(C)C/C(=C/c6cccc(I)c6)C(=O)C(C)(C)[C@@H]5CC[C@]43C)[C@@H]12 | 96.6%
7 | Cc1c(/C=C/[N+](=O)[O-])ccc2c1[nH]c1ccccc12 | -11.2% (active)
8 | COc1cc(/C=C/c2cc(O)c3cc(C(C)=O)c(=O)oc3c2)cc2c1O[C@]1(C)CC[C@@H](O)C(C)(C)[C@H]1C2 | 21.2%
9 | CCCOc1ccc2nc(NC(=O)OC)[nH]c2c1 | -49.3% (active)
10 | COc1cc(/C=C/C(=O)c2ccc(O)c(CN3CCN(c4cc5c(cc4F)c(=O)c(C(=O)O)cn5C4CC4)CC3)c2)cc(OC)c1OC | 28.6%
11 | C=CCSSc1ncnc2c1ncn2C1OC(CO)C(O)C1O (configuration not stated) | 22.5%
12 | COc1cc2nc(N3CCCC3)nc(NCc3ccccc3)c2cc1OC | 6.99% (active)
13 | CC[C@H]1OC(=O)[C@H](C)[C@@H](O[C@H]2C[C@@](C)(OC)[C@@H](O)[C@H](C)O2)[C@H](C)[C@@H](O[C@@H]2O[C@H](C)C[C@H](N(C)C)[C@H]2O)[C@](C)(O)C[C@H](C)CN(C)[C@H](C)[C@@H](O)[C@]1(C)O | 96.9%
14 | CSc1nc(NCCN2CCOCC2)c(C#N)c(-c2cccc([N+](=O)[O-])c2)n1 | 104%
15 | CC(C)c1c(C(=O)c2ccccc2)c(-c2ccccc2)c(-c2ccc(F)cc2)n1CC[C@@H](O)C[C@@H](O)CC(=O)O | 68.9%
16 | N#CCCN=Nc1c(O)[nH]c2ccc([N+](=O)[O-])cc12 | 111%

Row | SMILES | growth
17 | CC[C@@H]1O[C@H](O[C@@H](c2cnc[nH]2)[C@H](NC(=O)c2nc([C@H](CC(N)=O)NC[C@@H](N)C(N)=O)nc(N)c2C)C(=O)N[C@H](C)[C@H](O)[C@H](C)C(=O)N[C@@H](C(=O)NCCc2nc(-c3nc(C(=O)NCCCCN=C(N)N)cs3)cs2)[C@@H](C)O)[C@H](O[C@@H]2O[C@H](CO)[C@H](O)[C@H](OC(N)=O)[C@@H]2O)[C@H](C)[C@@H]1C | 81.9%
18 | COc1cc2nc(N3CCCC3)nc(Nc3ccccc3)c2cc1OC | -61.4% (active)
19 | Nc1nc2ncc(CCNc3ccc(C(=O)O)cc3)nc2c(=O)[nH]1 | 112%
20 | CCCN1CCN(c2ccc3nc(-c4ccc5nc(-c6ccc(OCC)cc6)[nH]c5c4)[nH]c3c2)CC1 | 27.6%
21 | COc1ccc(Nc2nc(SC)nc(-c3cccc([N+](=O)[O-])c3)c2C#N)cc1 | 66.5%
22 | O=C1CC(=NCC(=O)n2c(-c3ccccc3)nc3ccccc32)NN1 | 105%
23 | CC(C)(O)c1cn(CCCCN2C(=O)C(=O)c3ccccc32)nn1 | 101%
24 | CCCCCCCCCCCCC[N+](C)(C)Cc1ccccc1 | -73.6% (active)
25 | COc1ccc(/C=C/C(=O)c2ccc(O)c(CN3CCN(c4cc5c(cc4F)c(=O)c(C(=O)O)cn5C4CC4)CC3)c2)cc1 | 28.3%
26 | O=S(=O)(Nc1ccc(OC(F)F)cc1)c1ccc(-c2cnc(C3CC3)o2)cc1 | 8.1% (active)
27 | N#C/C(=C\c1ccc(-c2cc(C(F)(F)F)ccc2Cl)o1)c1nc(-c2ccco2)cs1 | 102%
28 | O=C(O)c1ccc(N=CC(=O)c2ccc(-c3ccccc3)cc2)cc1 | 103%
29 | COc1cccc(-c2nn(C(C)(C)C)cc2-c2ccnc(NCCCNS(=O)(=O)c3ccc(C)cc3)c2)c1 | 104%
30 | CC(C)n1c(/C=C/[C@@H](O)C[C@@H](O)CC(=O)O)c(-c2ccc(F)cc2)c2ccccc21 | 55.8%
31 | N#Cc1c(-c2ccc(Cl)cc2)nc(N/N=C/c2cccc(Br)c2)nc1N1CCOCC1 | 104%
32 | COc1ccc(-c2nc3ccc(-c4nc5ccc(N6CCN(c7ccncc7)CC6)cc5[nH]4)cc3[nH]2)cc1OC | 31.4%
